Results reported in PubChem BioAssay.

Assays:
[1] = target: Tumor necrosis factor receptor superfamily member 10B (Homo sapiens) (UniProt O14763); test: viability loss of caspase-8 NB7 cells with TRAIL – with/without TRAIL, luminescence panel, confirmation (AID 651596); settings: NB7 neuroblastoma + caspase-8, TRAIL sensitization, NB7 Caspase-8, with TRAIL, mean of runs, at 10 µM, stronger effect = higher value
[2] = as above; settings: NB7 neuroblastoma + caspase-8, without TRAIL, NB7 Caspase-8, without TRAIL, mean of runs, at 10 µM

Chain of Tumor necrosis factor receptor superfamily member 10B (Homo sapiens) (O14763 whole entry, looked up): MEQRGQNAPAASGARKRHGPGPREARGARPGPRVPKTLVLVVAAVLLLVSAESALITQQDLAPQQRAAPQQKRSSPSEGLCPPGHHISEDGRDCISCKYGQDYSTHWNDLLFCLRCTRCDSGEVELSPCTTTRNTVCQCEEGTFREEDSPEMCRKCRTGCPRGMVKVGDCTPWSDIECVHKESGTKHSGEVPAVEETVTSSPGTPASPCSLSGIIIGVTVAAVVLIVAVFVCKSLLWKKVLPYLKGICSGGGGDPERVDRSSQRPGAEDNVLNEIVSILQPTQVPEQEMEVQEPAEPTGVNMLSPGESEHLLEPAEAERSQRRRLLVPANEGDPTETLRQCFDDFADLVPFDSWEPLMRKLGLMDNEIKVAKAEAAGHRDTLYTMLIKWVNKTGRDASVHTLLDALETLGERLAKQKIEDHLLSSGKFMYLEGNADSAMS

Row | SMILES | activity [1] [%] | activity [2] [%]
1 | CCOC(=O)c1cc([N+](=O)[O-])cc([N+](=O)[O-])c1Sc1ncnc2nc[nH]c12 | 51.5 | 71.2
2 | COc1cc2c3nnc(-c4ccc(F)cc4)c-3cn(Cc3cccc(C)c3)c2cc1OC | 48.9 | 67
3 | COc1oc(C(=O)NC2CCCCC2)c(-c2ccc(Cl)cc2)c1S(=O)(=O)c1ccccc1 | 97.8 | 96.8
4 | Cc1cc(C)n(-c2ccc(C(=O)Nc3ccc(C)c(S(=O)(=O)N4CCOCC4)c3)cc2)n1 | 63.5 | 24.2
5 | CCCCC(=O)Nc1cc(C)c2c(=O)oc3ccccc3c2n1 | 62.4 | 56.6
6 | C[C@@H](CO)NC(=O)c1ccc2c3n(nc2c1)-c1ccccc1CO3 | 91.5 | 91.8
7 | Cc1ccc(OCc2nc(-c3ccccn3)no2)c(Br)c1 | 59.6 | 56.6
8 | CC(C)C(=O)N1CCN(c2ccc(NC(=O)c3ccc([N+](=O)[O-])o3)cc2Cl)CC1 | 75.4 | 97.5
9 | Cc1ccc(-c2cn3cc([N+](=O)[O-])ccc3n2)cc1 | 50.9 | 41.5
10 | O=C(Nc1ccccn1)c1ccc2c(=O)n3c(nc2c1)CCCCC3 | 50.4 | 62.5
11 | COc1ccc(-n2cc(C(=O)c3ccccc3O)cn2)cc1 | 39.1 | 29.7
12 | COc1cccc2oc3cc(C#CC4(O)CCCCC4)ccc3c(=O)c12 | 71.2 | 68.8
13 | CC(C)Nc1ncnc2c1cnn2-c1ccc(Cl)cc1 | 60.6 | 67.4
14 | CC(=O)Oc1ccccc1C(=O)C=Cc1cccc([N+](=O)[O-])c1 | 36.3 | 76.7
15 | CCc1ccc(-c2cn3nc(C)c(C)nc3n2)cc1 | 75.3 | 63.9
16 | O=C(CCN1C(=O)c2ccccc2C1=O)Nc1ccc(-c2nc3ccccc3s2)cc1 | 44.4 | 41.9
17 | Nc1nc(N)c2cc(Sc3ccc4ccccc4c3)ccc2n1 | 61 | 73.9
18 | Nc1ccccc1C(=O)NN=Cc1cccnc1 | 63.5 | 58.7
19 | Cc1ccc(-n2c(-c3ccc(Br)cc3)c[n+]3c2CCc2ccc4cccnc4c2-3)cc1 | 70.2 | 63
20 | NC(Cc1ccc(C(F)(F)F)cc1)c1csc(NC(=O)Nc2ccccc2Oc2ccccc2)n1 (configuration not stated) | 75.1 | 93.7
21 | O=C(CCl)N1CCN(S(=O)(=O)c2ccc3ccccc3c2)CC1 | 94.9 | 64.7
22 | Cc1ccc(C(=O)Nc2ccc3c(c2)OCCO3)c(C)c1 | 91.6 | 91.5
23 | COc1ccc(C=NNC(=O)NN=Cc2ccc(OC)c(OC)c2)cc1OC | 69 | 65
24 | CCCCCCCCC(c1nc2ccccc2[nH]1)N1CCN=C1c1cc2ccccc2[nH]1 (configuration not stated) | 54.9 | 84.8
25 | CCC1=NN(C(=O)c2cccc(Br)c2)C(O)(c2ccc(Br)cc2)C1 (configuration not stated) | 19.9 | 22.4
26 | CC(C)Cc1ccc(C(C)CC2=CCC(CN(C)C)C2=O)cc1 (configuration not stated) | 86.2 | 91.8
